Screens (PubChem)
Sm TGR block = qHTS Assay for the Inhibitors of Schistosoma Mansoni Peroxiredoxins; Potency, µM (series often up to 114 µM), without a hit: at the top dose activity change, negative = inhibition, hits mostly inhibitors; hit rate 3% among 360,000; purified TGR, DTNB reduction, TNB absorbance 405 nm; Schistosoma mansoni thioredoxin glutathione reductase (TGR), Q962Y6; AID 485364, 2010; active means well fitted inhibition curve with a large enough effect; inconclusive means small, poorly fitted or top-dose-only effect; inactive means no such curve, though single readings can be large or run the other way; further: potency means the concentration at half of the fitted maximal effect; on the % scale 0 is the no-effect control and ±100 the full control effect; nearly all actives have a fitted effect of over 60% in size
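First, TGR (20 nM dispensed) and NADPH were mixed with compound. Second, a 15 min room-temperature incubation followed. Third, further NADPH and then DTNB were added to start the reaction. Finally, TNB absorbance was monitored kinetically.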
Cycloheximide cs = Cycloheximide Counterscreen for Small Molecule Inhibitors of Shiga Toxin | AID 2314, 2010 | hit rate 12% among 300,000 | max response, % | cell reporter, cycloheximide protein synthesis inhibition counterscreen; in the data active means max response mostly above about 13%, no sharp cut-off; inactive means mostly below about 14%; further: read at 38.3 µM for the half of the compounds with a filed dose; 0% is about no effect
Shiga toxin inh = A qHTS for Small Molecule Inhibitors of Shiga Toxin. AID 2315, 2010. inhibition, % at 38.7 µM. Vero cells, Shiga toxin protein synthesis inhibition reporter. hit rate 9.2% among 290,000; in the data active means inhibition mostly above about 28%, no sharp cut-off; inactive means mostly below about 43%; further: 0% is about no effect
FMDV inh = High Throughput Screening for Foot and Mouth Disease Virus Antivirals. FMDV antiviral cell-based qHTS. Potency, µM (titrated, usually from 57.9 µM), without a hit: at the top dose activity change, negative = inhibition, usual class: inhibitors. hit rate 1.2% among 410,000. AID 1159524, 2015; calls by dose curve; tested in HEK293T cells; further: read-out not given here; potency means the concentration at half of the fitted maximal effect; on the % scale 0 is the no-effect control and ±100 the full control effect; nearly all actives have a fitted effect of over 45% in size
Numbers without * were called inactive; i = inactive; u = inconclusive; x = not tested or not shown; + = active, no number. Rows were chosen to be rich in hits. Some 12% of all compounds tested hit in one or more screens of this group.

SMILES	Sm TGR block	Cycloheximide cs	Shiga toxin inh	FMDV inh
COc1cc(CO)ccc1Oc1nc2ccccc2n2cnnc12	-3%	6	29	-5%
COc1cccc(-c2noc(N)c2C#N)c1	u	17*	21	26%
CCCNC(=O)Cn1nc(-c2ccc(F)cc2)c2cnc3ccc(F)cc3c21	8%	x	x	-4%
Cc1c(C(=O)N(C)c2ccccc2Cl)cnn1-c1ccccc1	-1%	12*	30*	-6%
CN(C)c1ncc2nc(-c3cccs3)c(=O)n(-c3ccccc3)c2n1	x	x	x	-2%
Cc1cccc(N2CCN(S(=O)(=O)c3c(C(=O)N4CCC(C)CC4)c(C)n(C)c3C)CC2)c1C	2%	x	x	-13%
Cc1cc(C)cc(NC(=O)c2cc3c(=O)n(Cc4ccco4)ccc3nc2C)c1	-23%	x	x	-25%
COc1cc(/C=N/N(C)C)ccc1OC(=O)c1cccs1	-4%	29*	71*	9%
COCCN1Cc2cccc(C(=O)Nc3ccc(C)c(F)c3)c2C1=O	13%	x	x	-1%
O=C(Nc1ccc2c(c1)OCO2)c1ccc(Br)s1	-8%	35*	45*	4%
COCCn1ccc2c(OCC(=O)Nc3cccc(OC)c3)cccc2c1=O	-1%	x	x	u
CN(C)c1ccc(C(CNS(=O)(=O)c2ccc(Br)cc2)N2CCOCC2)cc1 (stereo not given)	-14%	x	x	-11%
Cn1ncc([N+](=O)[O-])c1C(=O)Nc1ccc(Cl)cc1	1%	-4	-3	-29%
COc1ccc(-c2cccc(-c3cc(=O)oc4cc(OC)c(OC)c(OC)c34)c2)cc1	x	26	i	-13%
O=C(CSc1nc2c(sc3ccccc32)c(=O)n1Cc1ccco1)NCC1CCCO1 (stereo not given)	0%	0	3	0%
Cc1ccc(-n2ncc3c(N4CCN(c5ccccc5)CC4)ncnc32)c(C)c1	16%	24*	44	3.2µM*
CCOC(=O)c1cc(-c2ccccc2)n(-c2cccc(C(=O)N(C)c3ccc(C)cc3)c2)c1C	11%	x	x	-25%
S=C(NC1CCCCC1)c1ccc2c(c1)OCO2	0%	22*	66*	48%
O=c1cc(-c2ccccc2)n2c(SCc3ccc(Br)cc3)nnc2[nH]1	4%	x	x	8%
O=C(NCCCc1ccccc1)c1ccc(Br)o1	-30%	31*	53	36%
Cc1ccc(C(=O)Nc2ccc3nccnc3c2)cc1	7%	24*	48*	-18%
COC(=O)CN1C(=O)C(C)(C)c2cc(S(=O)(=O)NCc3ccc(Cl)cc3)ccc21	-1%	x	x	11%
CN1CCSc2ccc(C(=O)Nc3cc(F)ccc3F)cc21	2%	54*	81*	8%
C=CCSc1nnc2c(n1)OC(c1cccnc1)Nc1ccccc1-2 (stereo not given)	-1%	27*	128*	27%
CC1CC(C)CN(C(=O)Cn2c(=O)n(CCCCC(=O)NC3CCCC3)c(=O)c3ccccc32)C1 (stereo not given)	28µM*	-4	1	-21%
SMILES	Sm TGR block	Cycloheximide cs	Shiga toxin inh	FMDV inh
Clc1ccc(-c2nnc(-c3cccnc3)o2)cc1	3%	20*	56*	57%
O=C(CN1C(=O)COc2ccc(S(=O)(=O)Nc3ccccc3)cc21)NCc1ccccc1Cl	2%	x	x	9%
Cc1ccc2c(C)c(C(=O)N3CCN(Cc4ccccn4)CC3)oc2c1C	-28%	17*	18	7%
C=Cc1ccc(Cn2c(SCC(=O)N3CCN(c4ccc(F)cc4)CC3)nc3ccccc32)cc1	3%	x	x	0%
O=C(C1=C[C@@H]2[C@H]3C(=O)N(c4ccccc4Cl)C(=O)[C@H]3[C@@H](C(=O)c3ccc(Cl)cc3)N2C=C1)c1ccccc1	25µM*	-4	10	x
CC1(C)CCc2cc(-c3ccn(S(=O)(=O)c4ccccc4Cl)n3)ccc2O1	15%	16*	38	16%
COc1ccc(NC(=O)c2cc(-c3cc(C)cc(C)c3O)n[nH]2)cc1Cl	-3%	-3	6	u
CS(=O)(=O)Nc1ccc(C2=NN(C(=O)C3CCCCC3)C(c3cccs3)C2)cc1 (stereo not given)	-1%	-1	-8	20µM*
CC(=O)c1ccc(NC(=O)c2ccc(CN3C(=O)CCn4nc(C)cc43)cc2)cc1	1%	x	x	15%
COc1ccc(/C=N/n2c(=S)n(C)c3ccccc32)cc1OC	-9%	6	3	-17%
CCSC1=N/C(=C\c2ccc(OC)cc2)C(=O)N1	-3%	28*	46*	50%
COC(=O)c1sccc1S(=O)(=O)N(CC(=O)NCc1ccc(F)cc1)c1ccc(C)c(C)c1	0%	x	x	0%
Cc1ccc(Cl)cc1NC(=O)c1ccc(NC(=O)N2CCSc3ncccc32)cc1	0%	x	x	u
COC(=O)C(Cc1ccccc1)NS(=O)(=O)c1cc(Br)ccc1Br (stereo not given)	x	8	-5	x
C=CCSc1nc2c(cnn2-c2ccccc2)c(=O)n1N	-4%	53*	63*	51%
C=CCN1C(=O)C(Cc2ccc(OC)cc2)S/C1=N/N=C/c1ccco1 (stereo not given)	40µM*	7	-4	-26%
CCC(=O)N1CCc2cc(S(=O)(=O)NC(CC(C)C)C(=O)NCc3ccc(F)cc3)ccc21 (stereo not given)	9%	x	x	-7%
Cc1ccc(NC(=O)Cn2ncn3c(cc4ccccc43)c2=O)cc1F	-8%	-2	13	-13%
CN(C)c1ccc(C=Nc2ccc(N(C)C)cc2)cc1	-22%	36*	78*	27%
O=C(COc1ccccc1Cl)NCc1ccncc1	8%	32*	77	-16%
Cc1ccccc1CNC(=O)Cn1nc(C)c2nn(-c3ccc(Cl)cc3)c(C)c2c1=O	-11%	x	x	u
CC(C)N(C(=S)Nc1cccc(C(F)(F)F)c1)C(C)c1ccccn1 (stereo not given)	-14%	15	16	u
COc1ccccc1-n1c(=O)n(C)c2c(C(N)=O)nc(-c3cc(OC)c(OC)c(OC)c3)nc21	-3%	x	x	-17%
CCN1CCCC1CNC(=O)c1cnn(-c2ncc(C)c(-c3ccc(F)cc3)n2)c1C(C)C (stereo not given)	x	x	x	-7%
Cc1cc(OCc2cc(C(=O)N(C)Cc3ccccn3)no2)cc(C)c1Cl	-2%	92*	106*	43%
SMILES	Sm TGR block	Cycloheximide cs	Shiga toxin inh	FMDV inh
CSc1ccccc1NC(=O)c1ccc(C)o1	-5%	20*	51*	48%
O=C(Nc1ccc2oc(=O)ccc2c1)c1ccc(-c2ccccc2[N+](=O)[O-])o1	u	7	29	-27%
CN1N=C(/C=C/c2ccccc2)CCC1=O	7%	28*	88*	41%
O=C(Nc1cccc([N+](=O)[O-])c1)Nc1cccc([N+](=O)[O-])c1	1%	7	-5	u
Clc1ccccc1CNCc1ccc2c(c1)OCO2	x	x	x	29%
Cc1ccccc1/C(=N\S(=O)(=O)c1ccc(Br)cc1)Nc1ccccc1	x	x	x	20%
CC(=O)Nc1sc(N/N=C\c2ccccc2)nc1-c1cccs1	-30%	31*	+	41%
COC(=O)c1ccccc1NC(=S)NC(=O)c1ccccc1	11µM*	9.0*	49	0%
Cn1c(=O)c2c(-c3ccccc3Br)n(C(C)(C)C)cc2n(C)c1=O	43%	x	x	u
CCCCOc1ccc(C(=O)NCC(=O)NCCOc2ccc(C)cc2)cc1	4%	x	x	13%
C/C(=N\Nc1ccc([N+](=O)[O-])cc1)c1ccc(C#N)cc1	0%	-5	10	-2%
